# Source: PubChem BioAssay (National Center for Advancing Translational Sciences (NCATS))
# D2 ag-1: agonists of human D2 dopamine receptor | P14416 | HEK293 T-REx D2 cells, calcium flux agonist mode | activation, % at 2 µM | 340,000 tested, 0.53% active | AID 485358;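 active = activation over 3 SD above normal in the single-dose calcium agonist read, cut at about 30% in these data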; also: 0% is about no effect
# Target sequence (P14416 whole entry, looked up): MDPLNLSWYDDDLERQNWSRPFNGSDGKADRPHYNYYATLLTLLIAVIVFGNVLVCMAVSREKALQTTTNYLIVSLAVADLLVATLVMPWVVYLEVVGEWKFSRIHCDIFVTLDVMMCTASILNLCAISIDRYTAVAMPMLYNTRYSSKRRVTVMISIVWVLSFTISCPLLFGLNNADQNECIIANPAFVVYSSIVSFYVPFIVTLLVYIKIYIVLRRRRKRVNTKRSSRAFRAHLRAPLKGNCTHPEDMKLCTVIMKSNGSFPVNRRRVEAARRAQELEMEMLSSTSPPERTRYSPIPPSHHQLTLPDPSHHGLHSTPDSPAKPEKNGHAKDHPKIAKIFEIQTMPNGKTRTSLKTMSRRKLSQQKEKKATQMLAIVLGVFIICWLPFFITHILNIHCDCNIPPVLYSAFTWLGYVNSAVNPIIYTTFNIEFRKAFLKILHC
#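 Tetracycline-induced HEK293 Trex cells with D2 receptor force-coupled to calcium signaling, plated overnight at 30 C and loaded with no-wash calcium dye. Calcium flux read kinetically for 180 s after compound addition; responses flag agonists.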
# D2 PAM-1: human D2 receptor positive allosteric modulation; 360,000 tested, 0.23% active; DiscoveRx D2 beta-arrestin cells, luminescence, 90 min; 100% = 57 uM dopamine signal; potentiation, % (concentration not given with the values); P14416; in the data active = potentiation above about 50%
#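 PathHunter beta-arrestin assay in DiscoveRx D2 cells. Compounds were added with an EC20 of dopamine (50 nM final) for 90 min at 37 deg C. Luminescence was read 1 h after detection reagent, with 57 uM dopamine as the EC100 control.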
# D2 antag: antagonists of human D2 dopamine receptor; inhibition, % at 10 µM; AID 485344; 340,000 tested, 2% active; P14416; HEK293 TREx D2 cells, calcium flux, dopamine EC80; in the data active = inhibition above about 30%; inactive = below that, where a call was filed; also: 0% is about no effect
#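 Cells plated overnight at 30 C with tetracycline; no-wash calcium dye, 30–90 min RT; 10 s baseline; compound pinned; 180 s read; EC80 dopamine added; another 180 s read.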
# D2 PAM-2: positively modulates the human D2 dopamine receptor allosterically; potentiation, % at 10 µM; 340,000 tested, 0.34% active; HEK293 T-REx D2, calcium flux, EC20 dopamine potentiation; P14416;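 active = potentiation over 3 SD above the plate norm, cut at about 30% in these data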; also: 0% is about no effect
#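 Cells plated with tetracycline inducer and held overnight at 30 C; calcium dye loaded 30–90 min at room temperature; baseline taken, compound added and read 180 s; EC20 dopamine then added and read 180 s.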
# D2 ag-2: activates the human D2 dopamine receptor | P14416 | 360,000 tested, 0.084% active | activation, % (concentration not given with the values) | DiscoveRx PathHunter D2 beta-arrestin, luminescence, 90 min; 100% = 57 uM dopamine signal | AID 624465; in the data active = activation above about 40%
#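 DiscoveRx PathHunter D2 beta-arrestin cells (2,100/well) attached overnight, then compound-stimulated 90 min at 37 C in HBSS/10 mM HEPES/0.1% Tween-20 buffer; beta-galactosidase complementation read by luminescence after 1 h at ambient temperature. Dopamine 57 uM final (EC100) as control.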
# The depositor's hits bear a star; ? = inconclusive; · = no result given. Most compounds without a hit are left out; they make up all but 2.4% or so of the library.
SMILES,D2 ag-1,D2 PAM-1,D2 antag,D2 PAM-2,D2 ag-2
CC(C)c1ccc(OCc2cc(=O)n3c(-c4ccccc4)csc3n2)cc1,-1,·,·,24,·
Oc1cccc(Nc2ncnc3ccccc23)c1,0,-10,51*,3,-2
CC1CCN(C(=O)c2ccc3c(c2)N(Cc2ccccc2)C(=O)c2ccccc2S3(=O)=O)CC1,0,·,·,-11,·
CC1CCN(CCCCOc2ccc(F)cc2)CC1,1,-11,44*,-14,1
CCCC(=O)Nc1ccc2oc(-c3cncc(Br)c3)nc2c1,0,-3,39*,8,-1
CCC1CCCCN1C(=O)c1ccc2c(c1)N(Cc1cccc(Cl)c1)C(=O)c1ccccc1S2(=O)=O (centres undefined),1,·,·,·,·
CC(C)N(Cc1ccccc1)C(=O)C1CCCN(c2ncnc3c2nc2n3CCCCC2)C1 (centres undefined),-1,-9,38*,-9,0
Cc1c(C(=O)N2CCCC2)oc2c1-c1nn(CC(=O)NCCCOC(C)C)cc1CC2,0,-15,35*,2,?
COCCCNC(=O)C1CCN(S(=O)(=O)c2c(C)noc2/C=C\c2ccc(OC)cc2)CC1,1,-26,9,-2,0
O=C1C2CCCCN2C(=O)N1CCCCN1CCN(c2cccc(Br)c2)CC1 (centres undefined),40*,-1,87*,-26,-1
COc1cc(OC)cc(C(=O)Nc2ccc(S(=O)(=O)N3CCCCC3c3cccnc3)cc2)c1 (centres undefined),-1,·,·,-2,·
CN1CCc2c(n(CC(O)CNCc3ccccc3)c3ccccc23)C1=O (centres undefined),-1,-11,66*,-20,0
COc1ccccc1NC(=O)N1CCN(c2ccccc2F)CC1,·,-12,·,·,-1
CCOc1ccc(NC(=O)CC2C(=O)N(c3ccc(C)cc3)C(=O)N2Cc2ccc(OC)cc2)cc1 (centres undefined),·,·,·,6,·
CCOC(=O)CC(NC(=O)CCc1c(C)nc2c(c1C)c(=O)n(C)c(=O)n2C)c1ccc(OCC)c(OC)c1 (centres undefined),0,·,·,18,·
O=C(CS(=O)(=O)Cc1ccccc1)Nc1ccc(Cl)cn1,1,-8,52*,0,-2
COCCNC(=O)CNC(=O)c1nn(-c2ccc(OC)c(Cl)c2)c(=O)c2ccccc12,0,-4,18,5,-4
Cc1cc(=O)n2nc(N3CCC(C(=O)Nc4ccc(C(C)C)cc4)CC3)sc2n1,0,·,·,7,·
O=C(NCCc1cnc[nH]1)Nc1cccc(C(F)(F)F)c1,0,-65,40*,-10,-3
CCN(C(=O)COC(=O)CCc1ccc(OC)cc1)c1c(N)n(Cc2ccccc2)c(=O)[nH]c1=O,0,11,34*,6,0
O=C(Nc1ccc2nc3n(c(=O)c2c1)CCCCC3)C(=O)N1CCN(c2ccc(F)cc2)CC1,-1,-10,34*,-4,1
O=C(NCCc1ccc(Cl)cc1)C1CCN(c2cnccn2)CC1,-1,2,0,-3,1
Cc1cccc(N2C(=O)c3cccc4c(N)ccc(c34)C2=O)c1,117*,2,7,3,4
C/C(Cn1cnc([N+](=O)[O-])n1)=N\NC(=O)c1ccccc1O,0,-9,0,3,7
COC(=O)Nc1cc([N+](=O)[O-])ccc1OC,2,-6,-6,10,-1
SMILES,D2 ag-1,D2 PAM-1,D2 antag,D2 PAM-2,D2 ag-2
Cn1c(=O)c2c(ncn2CC(=O)N2CCCc3ccccc32)n(C)c1=O,0,23,4,-2,-4
C/C(=N\NC(=O)c1ccccc1F)c1ccc2c(c1)Nc1ccccc1S2,0,87*,-4,-3,?
CCOC(=O)C1CCN(C(=O)c2cc3ccc4ccc(C)[nH]c4c3n2)CC1,0,·,·,5,·
CCCCN(CC)CCNC(=O)C1CCN(c2nnc(C)c3c(C)n(-c4ccc(C)cc4)nc23)CC1,-1,·,·,-5,·
CS(=O)(=O)N(CC(=O)Nc1ccc2c(c1)OCCO2)c1ccc2c(c1)OCO2,-2,-13,-8,48*,-4
NC(=O)CSc1nnc(-c2cnccn2)n1-c1ccccc1,1,-6,-20,36*,0
O=C1CC(c2ccc(Cl)cc2)CC(O)=C1C=NCCN1CCNCC1 (centres undefined),1,·,53*,1,·
COc1ccc(C(=O)NCC(c2ccc(N(C)C)cc2)N2CCc3ccccc32)cc1 (centres undefined),-4,·,·,8,·
O=C(CC1Nc2ccccc2NC1=O)NC1CCCCC1 (centres undefined),0,-4,1,-2,-1
CCOc1ccc(C2C(=O)N(C3CCCCC3)CC(=O)N2Cc2ccccc2OC)cc1OC (centres undefined),0,·,·,-17,·
COc1ccc(NS(=O)(=O)c2ccc(Oc3ncccn3)cc2)cc1,1,0,-3,46*,1
CCCCCn1c(C(C)NC(=O)c2ccccc2)nc2ccccc21 (centres undefined),·,·,·,-18,·
COc1ccc(C(NC(=O)CNC(C)=O)C(=O)Nc2ccc(C(C)C)cc2)cc1 (centres undefined),0,-3,37*,-5,-1
C=CCN1CCc2c(cc(O)c(O)c2Br)[C@@H](c2ccccc2)C1,·,66*,·,·,59*
Cn1c(C(=O)N2CCN(Cc3ccc4c(c3)OCO4)CC2)cc2sccc21,0,-19,100*,-22,-2
Cc1ccc(C)c(N2CCN(c3nccn4nc(-c5ccc(Br)cc5)cc34)CC2)c1,0,·,·,7,·
CCOc1ccc(N2CC(O)(c3ccc(F)cc3)[N+]3=C2CCCC3)cc1 (centres undefined),2,-14,30*,-26,-2
O=C(C1CCN(CCCc2ccccc2)CC1)N(CCc1ccccc1)Cc1ccccc1,5,-20,39*,-23,0
CC(Cc1ccccc1)NC(=O)C1(c2ccccc2)CCOCC1 (centres undefined),0,-9,9,-1,-2
CN(C)/C=C/C(=O)c1ccc2noc(-c3cccc(F)c3)c2c1,0,-4,-11,-2,46*
Fc1ccccc1CNc1ncnc2sccc12,1,1,-1,2,-1
COc1ccc(C(CNC(=O)c2cc3ccccc3o2)N2CCCC2)cc1 (centres undefined),1,-5,79*,-29,-1
COc1ccc(CNc2nc(-c3ccco3)nn2C(=O)CC(C)C)cc1,-1,·,·,17,·
O=c1c2ccccc2nc(SCc2cc(F)cc3c2OCOC3)n1Cc1ccco1,0,-4,3,-5,0
CSc1nc2ccc(NC(=O)c3cccs3)cc2s1,·,-19,·,·,3
O=[N+]([O-])c1nn(-c2ccc3c(c2)OCCO3)n(O)c1=NCc1ccc(F)cc1,-1,143*,-11,15,?
CCC1CN(C(=O)N2CCC(C(=O)NCCc3cc(OC)ccc3OC)CC2)c2ccccc2O1 (centres undefined),0,·,·,8,·
COc1ccc(C(=O)Nc2nc(C)c(C(C)=O)s2)cc1S(=O)(=O)N1CCOCC1,1,-2,30*,-11,-2
